# Results reported in the supplement of paper PMC8728848.
# The sample as a whole holds a higher share of the strongest signals than the screen did.
# B1: ClecSol-Fc (Cryptosporidium parvum) (protein)
# chain: CPEGWISNGEKTRCFKLVTFDRPRTFSHGFKACNDLGGTEVETRRRNGSKETNEYPVTLASVYKLSDEEAIRRTLVEQGDIHKTANGCFVGLRKYAFFRYPPGWYWIDSGSPVSVRDSEINWTSSYNASWLLRFKFPFEKCGFFDIGGLGRRPCWLIDSELSCAVCGTVAYDSGGLNPNKYSELIKQTDEIISKEPKLDLPGYNNLNCTDAWENNLSVGLCQNVSNILDSAWSSYQSSLNFPSINFNWKEDSTNEGGDQVYHNSYLDLPRYKQKKTFYWDQDPGTIPALSDEMKLIGLSAQPTYHPLDRSSSGSFESDSTESGRANEERNDTLEEMIYKQSSDSIEDILVPVTKPIFSDYSSIGRNSGVEEVYSSNVSTISSKGVVFPNTTTSSDNDFTKNNPANSSKHTSTSTTTNTTTTTTRTTTTTTTTTTTTTTTTTTTTETTTTKKSTTATKNTTTT
# How the values were obtained:
# Assay in all cases: glycan array binding signal (z-score within array); higher = stronger binding
# Conditions in all cases: glycan notation: IUPAC condensed, linker removed
# [1] = target: GlcNAc(b1-2)[GlcNAc(b1-6)]Man(a1-6)[GlcNAc(b1-2)Man(a1-3)]Man(b1-4)GlcNAc(b1-4)GlcNAc
# Summary of the method: (§1)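 Columns mapping to the same glycan were averaged after glycan names were converted to IUPAC-condensed notation. The data come from 3228 arrays in the Consortium for Functional Glycomics database, limited to those with an available protein sequence. Binding is reported as a within-array Z-score averaged across arrays of one protein sequence and across linkers.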
# [2] = target: GlcNAc(b1-3)Gal(b1-4)GlcNAc(b1-2)Man(a1-3)[GlcNAc(b1-3)Gal(b1-4)GlcNAc(b1-2)Man(a1-6)]Man(b1-4)GlcNAc(b1-4)[Fuc(a1-6)]GlcNAc
# Summary of the method: as §1
# [3] = target: GlcNAc(b1-3)Gal(b1-4)GlcNAc(b1-3)Gal(b1-4)GlcNAc(b1-2)Man(a1-3)[GlcNAc(b1-3)Gal(b1-4)GlcNAc(b1-3)Gal(b1-4)GlcNAc(b1-2)Man(a1-6)]Man(b1-4)GlcNAc(b1-4)[Fuc(a1-6)]GlcNAc
# Summary of the method: as §1
# [4] = target: GlcNAc(b1-3)Gal(b1-4)GlcNAc(b1-3)Gal(b1-4)GlcNAc(b1-3)Gal(b1-4)GlcNAc(b1-3)Gal(b1-4)GlcNAc(b1-2)Man(a1-3)[GlcNAc(b1-3)Gal(b1-4)GlcNAc(b1-3)Gal(b1-4)GlcNAc(b1-3)Gal(b1-4)GlcNAc(b1-3)Gal(b1-4)GlcNAc(b1-2)Man(a1-6)]Man(b1-4)GlcNAc(b1-4)[Fuc(a1-6)]GlcNAc
# Summary of the method: as §1
# [5] = target: GlcNAc(b1-3)Gal(b1-4)GlcNAc(b1-3)Gal(b1-4)GlcNAc(b1-3)GalNAc
# Summary of the method: as §1
# GlcNAc(b1-4)GlcNAc = target: GlcNAc(b1-4)GlcNAc
# Summary of the method: as §1
# [6] = target: Neu5Ac(a2-3)Gal(b1-3)GlcNAc(b1-2)Man
# Summary of the method: as §1
# [7] = target: Neu5Ac(a2-3)Gal(b1-3)GlcNAc(b1-6)GalNAc
# Summary of the method: as §1
# [8] = target: Neu5Ac(a2-3)Gal(b1-4)GlcNAc(b1-3)GalNAc
# Summary of the method: as §1
# [9] = target: Neu5Ac(a2-3)Gal(b1-4)GlcNAc(b1-6)GalNAc
# Summary of the method: as §1
# [10] = target: Neu5Ac(a2-3)Gal(b1-4)[Fuc(a1-3)]GlcNAc(b1-3)GalNAc
# Summary of the method: as §1
# Neu5Ac(a2-3)GalNAc = target: Neu5Ac(a2-3)GalNAc
# Summary of the method: as §1
# [11] = target: Neu5Ac(a2-6)Gal(b1-4)GlcNAc(b1-2)Man(a1-3)[Neu5Ac(a2-6)Gal(b1-4)GlcNAc(b1-2)Man(a1-6)]Man(b1-4)GlcNAc(b1-4)GlcNAc
# Summary of the method: as §1
# [12] = target: Neu5Ac(a2-6)Gal(b1-4)GlcNAc(b1-3)[Neu5Ac(a2-6)Gal(b1-4)GlcNAc(b1-6)]GalNAc
# Summary of the method: as §1
# [13] = target: Neu5Ac(a2-6)GalNAc(b1-4)GlcNAc6S
# Summary of the method: as §1
# [14] = target: Neu5Ac(a2-8)Neu5Ac(a2-8)Neu5Ac
# Summary of the method: as §1
# Neu5Ac(b2-6)GalNAc = target: Neu5Ac(b2-6)GalNAc
# Summary of the method: as §1
# [15] = target: Neu5Gc(a2-3)Gal(b1-4)GlcNAc
# Summary of the method: as §1
binder,measurement,setting,value
B1,glycan array binding signal (z-score),[1],-0.117
same,glycan array binding signal (z-score),[2],0.693
same,glycan array binding signal (z-score),[3],-0.079
same,glycan array binding signal (z-score),[4],0.18
same,glycan array binding signal (z-score),[5],0.074
same,glycan array binding signal (z-score),GlcNAc(b1-4)GlcNAc,5.31
same,glycan array binding signal (z-score),[6],-0.101
same,glycan array binding signal (z-score),[7],-0.123
same,glycan array binding signal (z-score),[8],-0.229
same,glycan array binding signal (z-score),[9],-0.11
same,glycan array binding signal (z-score),[10],-0.101
same,glycan array binding signal (z-score),Neu5Ac(a2-3)GalNAc,0.005
same,glycan array binding signal (z-score),[11],-0.172
same,glycan array binding signal (z-score),[12],-0.216
same,glycan array binding signal (z-score),[13],-0.03
same,glycan array binding signal (z-score),[14],0.518
same,glycan array binding signal (z-score),Neu5Ac(b2-6)GalNAc,-0.003
same,glycan array binding signal (z-score),[15],-0.119
